84 compounds from PubChem BioAssay AID1053197 (The Scripps Research Institute Molecular Screening Center, 2014) can be followed below.

Structures are written as SMILES. Hit rate of the full screen: of about 370,000 compounds, about 2,600 (0.7%) were called active.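 Rule for the calls: active = inhibition above a cutoff: mean of compounds within the control limits plus 3 SD of those (cut at about 17% in these data); inactive = the rest.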 The full list was thinned out, with actives kept by preference.

Sialate O-acetylesterase (Homo sapiens), sequence (Q9HAT2 whole entry, looked up): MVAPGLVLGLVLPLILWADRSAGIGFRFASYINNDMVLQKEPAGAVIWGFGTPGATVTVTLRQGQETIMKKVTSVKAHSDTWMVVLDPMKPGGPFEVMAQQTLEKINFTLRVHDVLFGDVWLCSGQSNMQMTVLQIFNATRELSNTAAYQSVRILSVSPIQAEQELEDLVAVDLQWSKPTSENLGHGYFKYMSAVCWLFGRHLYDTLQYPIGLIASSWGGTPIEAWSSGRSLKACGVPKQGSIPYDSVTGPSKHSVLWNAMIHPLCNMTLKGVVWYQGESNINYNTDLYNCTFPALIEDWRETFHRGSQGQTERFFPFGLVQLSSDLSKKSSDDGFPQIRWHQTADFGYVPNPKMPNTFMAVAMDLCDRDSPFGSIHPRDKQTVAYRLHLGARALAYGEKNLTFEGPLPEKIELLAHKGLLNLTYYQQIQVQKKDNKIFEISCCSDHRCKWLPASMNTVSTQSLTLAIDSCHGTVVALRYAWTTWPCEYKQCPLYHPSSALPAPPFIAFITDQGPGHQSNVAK

This assay addresses Sialate O-acetylesterase (Homo sapiens) (UniProt Q9HAT2). Description: human SIAE inhibitors, primary screen, biochemical, fluorescence polarization, FP-Rh probe, 1536-well HTS (AID 1053197).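 Note: 0% = plate median of compound wells and 100% = probe without SIAE protein.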 To be noted: SIAE FP-Rh probe binding, at 9.66 µM, hits give high values. Background: Fluorescence polarisation rises when a labelled molecule tumbles more slowly, as on binding a larger partner.
With `Cc1nc(CNc2ncnc3ccc(-c4ccc5c(c4)OCO5)cc23)cs1`, the inhibition is -10.9% (inactive).

Turning to `CC(C)N1CCCCC(NC(=O)c2ccc3ccccc3c2)C1=O` (centres undefined), the inhibition is -1.26% (inactive).

With `CCOC(=O)c1nnn(-c2nonc2OC)c1-c1ccccc1`, the inhibition is 1.88% (inactive).

In the case of `CN1c2ccc(C=O)c3c(C=O)ccc(c23)N(C)C1(C)C`, the inhibition is 21.9% (active).

On to `O=[N+]([O-])c1cc([N+](=O)[O-])c2cccnc2c1O`, for which the inhibition is 0.23% (inactive).

On to `Cc1ccccc1NC(=O)Cn1nnc(-c2ccccc2F)n1`, for which the inhibition is -1.96% (inactive).

`CC(NS(=O)(=O)c1ccc(Cl)cc1)C(=O)Nc1ccc2c(c1)OCCO2` (centres undefined): the inhibition was 17.1% (active).

Regarding `O=C(c1cccc(C(F)(F)F)c1)N1CC[C@H]2[C@H](CCCN2Cc2cc(F)cc(F)c2)C1`, the inhibition was 1.24% (inactive).

With `Oc1ccc(/C=N/N(Cc2ccccc2)c2ccccc2)cc1`, the inhibition is 19.4% (active).

Take `COc1ccc(CN2C/C(=C/c3ccccc3)N3C(=O)C[C@@H](c4ccccc4)N=C23)c(OC)c1`: the inhibition is 3.22% (inactive).

Turning to `CC(=O)NC(c1cccs1)c1cc(Br)c2cccnc2c1O` (centres undefined), the inhibition was 20.8% (active).

With `COCCCNC(=O)C[C@H]1C[C@@]2(C(=O)OC)C(=C[C@H](C(C)(C)C)O[C@@H]2C)N(Cc2ccc(Cl)cc2Cl)C1=O`, the inhibition was -5.63% (inactive).

With `Cc1ccc(NC(=S)NNC(=O)CSc2nnc(SCc3ccccc3Cl)s2)cc1`, the inhibition is 5.21% (inactive).

With `COc1cc(/C=N\Nc2nc(-c3cccs3)c(NC(C)=O)s2)ccc1O`, the inhibition was 18.3% (active).

Turning to `COc1ccc(C2CC(c3cccc(OC)c3)=NN2c2ccc(S(N)(=O)=O)cc2)cc1` (centres undefined), the inhibition was 6.8% (inactive).

Regarding `N#CC(C(N)=O)=C1CCC2(CC1)OCCCCO2`, the inhibition was -1.29% (inactive).

As for `COC(=O)C[C@@H]1CC[C@@H]2[C@@H](COc3ccc(NC(=O)Nc4ccc(F)c(F)c4)cc3C(=O)N2C)O1`, the inhibition is -2.22% (inactive).

Regarding `Cc1ccc(-c2nc(C3CCCN(S(=O)(=O)c4ccc(Br)s4)C3)no2)cc1` (centres undefined), the inhibition is 3.3% (inactive).

`Cc1ccc(OC(=O)c2c(C)nn(-c3ccccc3)c2C)cc1`: the inhibition was 5.09% (inactive).

As to `N#Cc1ccccc1OC[C@@H](O)CN1CCC(C(O)(c2ccccc2)c2ccccc2)CC1`, the inhibition was 3.53% (inactive).

As to `CCC(CO)Nc1cccc2c1S(=O)(=O)N(Cc1cn(Cc3ccccc3C(F)(F)F)nn1)Cc1ccccc1O2` (centres undefined), the inhibition is 7.92% (inactive).

For `Cc1ccc(C(=O)N(Cc2ccccn2)CC2CCCO2)cc1` (centres undefined), the inhibition is -2.59% (inactive).

As for `CCOc1ccc(-c2nnc3ccc(SC)nn23)cc1`, the inhibition is -1.24% (inactive).

As for `O=C(NCc1cccs1)C1CCCN(S(=O)(=O)c2ccc([N+](=O)[O-])cc2)C1` (centres undefined), the inhibition was 3.31% (inactive).

In the case of `COC(=O)[C@]12C[C@H](CC(=O)N3CCN(C(=O)C4CC4)CC3)C(=O)N(CCC3=CCCCC3)C1=C[C@H](C(C)C)O[C@@H]2C1CC1`, the inhibition was 0.92% (inactive).

`COCC(=O)N[C@@H]1C[C@@H]2O[C@@H](CO)CC[C@@H]2O[C@@H]1CCc1ccc(-c2ccccc2)cc1`: the inhibition was 2.31% (inactive).

With `CC(=O)Nc1ccc(Nc2cc(C)nc(Nc3ccc(NC(C)=O)cc3)n2)cc1`, the inhibition was 19.1% (active).

For the compound `CCC(=O)c1c(CC)c2n3c1=CC[C@H]3CC(Br)C=2` (some centres undefined), the inhibition was -1.56% (inactive).

As to `CCC(NC(=O)C1C2C=CC3(CN(Cc4ccccc4)C(=O)C13)O2)c1ccccc1` (centres undefined), the inhibition was 0.07% (inactive).

Turning to `NS(=O)(=O)c1ccc(NC(=S)NNC(=O)c2cccs2)cc1`, the inhibition is 4.71% (inactive).

`CC1CCCN(Cc2nc3c(c(=O)n(C)c(=O)n3C)n2CC(=O)c2ccccc2)C1` (centres undefined): the inhibition is 7.4% (inactive).

In the case of `Cc1ccc(OCc2nnc(SC/C=C/c3ccccc3)n2Cc2ccco2)cc1`, the inhibition is 4.07% (inactive).

Consider `COc1ccc(CN(CCN2CCOCC2)C(=O)c2ccc(C)cc2)cc1OC`, for which the inhibition was -2.14% (inactive).

For `FC(F)(F)c1cccc(NC(=S)OC2CCC23CCC(c2ccccc2)CC3)c1` (centres undefined), the inhibition is -8.64% (inactive).

For `O=C(OC12CCCN(C1)/C(=C/c1cccnc1)C2)C1CCCC1` (centres undefined), the inhibition was 9.64% (inactive).

For `O=C(COc1ccc(Cl)cc1)NCCSc1ccccc1`, the inhibition was 0.9% (inactive).

Regarding `Cc1c(NS(=O)(=O)c2cccc(C(=O)Nc3ccc(SC(F)F)cc3)c2)c(=O)n(-c2ccccc2)n1C`, the inhibition is -14% (inactive).

Take `Cc1ccc(/C=N/NC(=S)NC2CCCCC2)o1`: the inhibition was 8.46% (inactive).

Take `CCc1ccc(N(CC)c2ncnc3nc[nH]c23)cc1`: the inhibition is -3.78% (inactive).

For `O=C1CCN(C(=S)NCCc2ccccc2)CC1`, the inhibition is 17.5% (active).

With `CCCCNC(=O)C[C@@H]1C(=O)N(CCc2ccc(Cl)cc2)C2=CCCC[C@]21C(=O)OCC`, the inhibition was -0.15% (inactive).

In the case of `CCOc1ccc(Cn2c(SCCCCC#N)nc3c2c(=O)n(C)c(=O)n3C)cc1OCC`, the inhibition was 25.8% (active).

Take `O=C(NCc1cccs1)c1ccc2c(c1)ncn2C1CCCC1`: the inhibition was 6.82% (inactive).

On to `Cn1c(CC(=O)Nc2ccc(F)cc2)nnc1SCC(=O)NC1CCCCC1`, for which the inhibition was 2.38% (inactive).

`O=C(NCc1cccnc1)c1ccc2nc([C@@H]3O[C@H](CO)[C@H](O)[C@H](O)[C@H]3O)[nH]c2c1`: the inhibition was -0.84% (inactive).

For the compound `CCC[C@H]1C(=O)CC[C@@]23CCCN2C(=O)CCC[C@@H]13`, the inhibition was -0.79% (inactive).

Turning to `CCOC(=O)C1=C(C)N=C2c3ccccc3C(=O)C2C1c1ccc(Br)cc1` (centres undefined), the inhibition was 18% (active).

In the case of `CCOC(=O)C(=O)N(Cc1ccccc1)c1ccccc1C(=O)Nc1cc(OC)ccc1OC`, the inhibition was -7.2% (inactive).

Take `COc1ccc(-c2cc(-c3nnc(SCC(=O)Nc4cccc5ccccc45)n3N)[nH]n2)cc1`: the inhibition was 1.67% (inactive).

For the compound `CCOC(=O)[C@@]12CN(C(=O)OC(C)(C)C)CC=C1N(Cc1ccc(OC)cc1)C(=O)[C@H]2CC(=O)NCc1ccc(OC)c(OC)c1`, the inhibition was 4.2% (inactive).

For `CN(Cc1ccc(CNC[C@H]2O[C@@H](n3cnc4c(N)ncnc43)[C@H](O)[C@@H]2O)o1)S(C)(=O)=O`, the inhibition was -0.06% (inactive).

`CSc1ccc(C=Nn2c(-c3ccc(F)cc3)n[nH]c2=S)cc1`: the inhibition was 2.39% (inactive).

Regarding `COc1ccc(/C=N/NC(=O)c2ccncc2)cc1CN1CCCc2ccccc21`, the inhibition was 18.8% (active).

With `COc1ccc(Cn2cc(COC(=O)N(C)Cc3ccccc3)nn2)cc1`, the inhibition was 0.99% (inactive).

`CC(C)(C)c1cnnn1-c1ccc([N+](=O)[O-])cc1`: the inhibition was -4.05% (inactive).

For `CNC(=S)N/N=C/c1cn(Cc2ccc(C)cc2)c2ccccc12`, the inhibition is 18.3% (active).

With `N#CCC[C@H]1CC[C@]2(CCCN(Cc3ccc(Cl)cc3)C2)O1`, the inhibition was 1.15% (inactive).

As to `CNC(=S)NNC(=O)c1ccc(N(C)C)cc1`, the inhibition was 10.3% (inactive).

Turning to `COc1ccccc1OCC(=O)OCn1c(SC)nnc(C)c1=O`, the inhibition was -6.49% (inactive).

For the compound `CSc1ccc(Oc2cccc3c2S(=O)(=O)N([C@H](C)c2ccccc2)C[C@@H](COCc2ccccc2)O3)cc1C`, the inhibition is -4.88% (inactive).

As for `COC(=O)[C@]1(C#N)CC(=O)N(CC2CCCCC2)[C@@H]1c1ccccc1`, the inhibition is 2.31% (inactive).

As to `CN(CC(=O)Nc1cccc(F)c1)CC(=O)Nc1cccc([N+](=O)[O-])c1`, the inhibition is 21.2% (active).

Regarding `CC(=O)N1CCc2cc(S(=O)(=O)NCCC(=O)N3CCCC3)ccc21`, the inhibition was -1.37% (inactive).

Take `Cc1ccccc1CN1CCCCC(NC(=O)Nc2ccccc2F)C1=O` (centres undefined): the inhibition is 1.41% (inactive).

For `Cc1ccnc(NS(=O)(=O)c2ccc(NC(=O)c3oc4ccccc4c3C)cc2)n1`, the inhibition was -5.42% (inactive).

Regarding `CCOC(=O)[C@]12CCCCC/C=C\1N(Cc1ccc(OC)cc1)C(=O)[C@H]2CC(=O)NCCCN1CCCC1=O`, the inhibition was 4.21% (inactive).

Consider `C=CCN1C(=O)[C@@H](CC(=O)NCC2CCCCC2)[C@]2(C(=O)OC)CCCCC=C12`, for which the inhibition is 20.8% (active).

Turning to `CN(c1ccc(O)cc1)c1nc(-c2cccnc2)cs1`, the inhibition is 7.08% (inactive).

Take `CCCCC(=O)N[C@@H]1CC[C@@]23CCCN2C(=O)CCC[C@H]3[C@H]1C`: the inhibition was -5.34% (inactive).

As to `O=C(Nc1cc(Cl)cc(Cl)c1)OCCN1CCCC12CCC(c1ccccc1)CC2` (centres undefined), the inhibition is -10.1% (inactive).

In the case of `Nc1ncnc2c1ncn2[C@@H]1O[C@H](C(=O)N[C@@H](CCc2ccccc2)C(=O)NCC(=O)N2CCOCC2)[C@@H](O)[C@H]1O`, the inhibition was 2.34% (inactive).

On to `CCN(CC)CCCC(C)n1c2nc(=O)[nH]c(=O)c-2nc2cc(Cl)ccc21` (centres undefined), for which the inhibition is 29.6% (active).

Consider `Cc1ccc2c(c1)C1CN(C)CCC1N2C(=O)c1ccccc1NS(=O)(=O)c1ccc(F)cc1C` (centres undefined), for which the inhibition was -4.94% (inactive).

Regarding `Cc1c(CN2CCCCC2)c(O)n(CCO)c(=O)c1C#N`, the inhibition was -5.55% (inactive).

For the compound `COc1ccc(C(=O)NNc2cc(C)nc(NNC(=O)c3ccc(OC)cc3)n2)cc1`, the inhibition is -3.36% (inactive).

In the case of `CC(C)(O)C#Cc1ccc(C(=O)N2CCC(C(N)=O)(N3CCCCC3)CC2)cc1`, the inhibition is 22.5% (active).

Turning to `CC(=O)Nc1ccc(S(=O)(=O)N2CCN(C3CCCCCCC3)CC2)cc1`, the inhibition is 1.94% (inactive).

With `O=C1CC(c2ccccc2)=NN1c1ccc([N+](=O)[O-])cc1`, the inhibition was 19.8% (active).

`CCOC(=O)C1(Cc2ccccc2)CCN(Cc2cn(C(C)=O)c3ccccc23)CC1`: the inhibition was -0.8% (inactive).

Regarding `COC(=O)[C@]12C[C@H](CC(=O)NCc3cccc4ccccc34)C(=O)N(CCc3ccc(OC)c(OC)c3)C1=C[C@H](C1CCCC1)O[C@@H]2C`, the inhibition is -2.97% (inactive).

As to `C=CCN1C(=O)[C@@H](CC(=O)N2CCN(C(=O)OCC)CC2)[C@]2(C(=O)OCC)CCCCC/C=C/12`, the inhibition was 2.29% (inactive).

For `CCOC(=O)C1=C(C)NC(SC)=NC1c1ccccc1` (centres undefined), the inhibition is 5.58% (inactive).

Take `NS(=O)(=O)c1ccc(NC(=O)COC(=O)c2c3c(nc4ccccc24)/C(=C\c2ccc4c(c2)OCO4)CCC3)cc1`: the inhibition is 43.9% (active).

As for `CCOC(=O)[C@]12CCCCC/C=C\1N(Cc1ccc(OC)cc1)C(=O)[C@H]2CC(=O)N1CCOCC1`, the inhibition was -1.12% (inactive).

A word on the inhibition: it is the relative decrease from the control value, in per cent.
